Screens as filed in PubChem.
Shown are actives, neighbours in structure and some others; about 28% of the full set was active somewhere.
PLK1 kinase inh – PLK1 (human) kinase inhibition. recombinant PLK1 kinase, TR-FRET peptide phosphorylation. 97,000 tested, 0.53% active. P53350. AID 619. inhibition, % at 10 µM;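 active = inhibition of 50% or more in the single-concentration screen; inactive = inhibition below 50%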
CYP2C9 inh – blocks human cytochrome P450 2C9 | P11712 | CYP2C9 Supersomes, luciferin-H conversion, luminescence | inhibition, % at 5 µM | 96,000 tested, 20% active;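 active = blocking of liver enzyme CYP2C9 beyond about 50% at 5 µM, limit read from the data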
CYP2C19 activ – activators of human cytochrome P450 2C19; P33261; recombinant CYP2C19, luciferin-H EGE luminescence; stronger effect = higher value; 0 = fully inhibited enzyme, 1 = untreated enzyme; activation factor at 5 µM; 96,000 tested, under 10 active;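 active = activation factor of at least 2 at 5 µM in the primary screen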
Target sequence (P33261 whole entry, looked up): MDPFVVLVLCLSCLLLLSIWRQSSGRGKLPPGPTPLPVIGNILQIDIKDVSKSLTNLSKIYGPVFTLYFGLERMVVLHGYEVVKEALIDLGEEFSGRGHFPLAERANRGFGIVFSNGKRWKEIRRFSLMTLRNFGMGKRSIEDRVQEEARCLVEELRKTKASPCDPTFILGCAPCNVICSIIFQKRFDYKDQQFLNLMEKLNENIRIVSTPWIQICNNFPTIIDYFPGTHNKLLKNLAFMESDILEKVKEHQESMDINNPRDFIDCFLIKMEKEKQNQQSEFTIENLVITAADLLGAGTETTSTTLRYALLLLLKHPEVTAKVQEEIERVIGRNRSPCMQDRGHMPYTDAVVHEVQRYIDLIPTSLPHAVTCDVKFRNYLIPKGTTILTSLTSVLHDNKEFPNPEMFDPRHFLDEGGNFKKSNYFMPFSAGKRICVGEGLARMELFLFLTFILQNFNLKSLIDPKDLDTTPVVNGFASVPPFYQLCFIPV
CYP2C9 activ – CYP2C9 (human) activation; recombinant CYP2C9, luciferin-H conversion, luminescence; stronger effect = higher value; factor 1 = untreated enzyme, 0 = blocked; activation factor at 5 µM; 96,000 tested, 1.4% active; AID 1024;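 active = activation factor of 2 or more for CYP2C9 at a 5 µM dose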
CYP2C19 inhib – human CYP2C19 inhibition | CYP2C19 Supersomes, luciferin-H EGE luminescence, 30 min | inhibition, % at 5 µM | 96,000 tested, 21% active | P33261 | AID 778;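 active = CYP2C19 inhibition above a set limit at 5 µM in the primary screen, cut at about 50% in these data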
Plk1 PBD FP – inhibitors of human Plk1 polo box domain binding | P53350 | Plk1 PBD phosphopeptide binding, fluorescence polarization | inhibition, %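 (tested at about 20 µM)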 | 97,000 tested, 0.13% active; in the data active = inhibition above about 34%, passing the limit was not always enough
A number is an active result.

`Cc1nc2ccccc2n1CC(O)COC1CCCCC1` (configuration not stated) gave PLK1 kinase inh inactive and Plk1 PBD FP inactive.
For Cc1ccccc1NC(=O)c1ccc(-c2ccc(Cl)cc2Cl)o1 the results were PLK1 kinase inh inactive, CYP2C9 inh inactive, CYP2C19 activ inactive, CYP2C9 activ inactive, CYP2C19 inhib inactive and Plk1 PBD FP inactive.
COc1ccc(N(CC(=O)NCc2ccc3c(c2)OCO3)S(C)(=O)=O)cc1OC was read as PLK1 kinase inh inactive, CYP2C9 inh inactive, CYP2C19 activ inactive, CYP2C9 activ inactive, CYP2C19 inhib inactive and Plk1 PBD FP inactive.
`CN(CC(=O)N1CCc2ccccc21)S(=O)(=O)c1cccc2cccnc12` gave PLK1 kinase inh inactive, CYP2C9 inh inactive, CYP2C19 activ inactive, CYP2C9 activ inactive, CYP2C19 inhib inactive and Plk1 PBD FP inactive.
Screening CCOc1ccccc1NC(=O)CN(C)S(=O)(=O)c1cccc2nsnc12 returned PLK1 kinase inh inactive and Plk1 PBD FP inactive.
CCOC(=O)N1CCN(Cc2nc3c(c(=O)n(C)c(=O)n3C)n2CCC(C)C)CC1 was read as PLK1 kinase inh inactive, CYP2C9 inh inactive, CYP2C19 activ inactive, CYP2C9 activ inactive, CYP2C19 inhib inactive and Plk1 PBD FP inactive.
COc1ccc(C2c3c(oc4ccccc4c3=O)C(=O)N2Cc2ccncc2)cc1 (configuration not stated) was read as PLK1 kinase inh inactive, CYP2C9 inh 59, CYP2C19 activ inactive, CYP2C9 activ inactive, CYP2C19 inhib inactive and Plk1 PBD FP inactive.
For CCCCc1nc2ccccc2c(=O)n1NC(=O)c1c(O)c2c(n(CC(C)C)c1=O)CCCC2 the results were CYP2C9 inh 60, CYP2C19 activ inactive, CYP2C9 activ inactive and CYP2C19 inhib inactive.
Screening Nn1c(COc2ccccc2)nnc1SCC(=O)O returned PLK1 kinase inh inactive, CYP2C9 inh inactive, CYP2C19 activ inactive, CYP2C9 activ inactive, CYP2C19 inhib inactive and Plk1 PBD FP inactive.
`Cc1ccc2c(c1)c1c(n2CC(O)Cn2ccnc2C)C(=O)CCC1` (configuration not stated) gave PLK1 kinase inh inactive and Plk1 PBD FP inactive.
`Cc1cccc(OCC(=O)NC(C)C(=O)N/N=C/c2c(OCc3ccccc3)ccc3ccccc23)c1` (configuration not stated) gave PLK1 kinase inh inactive, CYP2C9 inh 89, CYP2C19 activ inactive, CYP2C9 activ inactive, CYP2C19 inhib inactive and Plk1 PBD FP inactive.
For CCOC(=O)CSc1n[nH]c(NC(=O)c2cccc(C)c2)n1 the results were PLK1 kinase inh inactive, CYP2C9 inh inactive, CYP2C19 activ inactive, CYP2C9 activ inactive, CYP2C19 inhib inactive and Plk1 PBD FP inactive.
`Cc1noc(C)c1COc1ccc(C(=O)OC(C)C(=O)Nc2ccc(N3CCOCC3)cc2)cc1` (configuration not stated) gave PLK1 kinase inh inactive, CYP2C9 inh inactive, CYP2C19 activ inactive, CYP2C9 activ inactive, CYP2C19 inhib inactive and Plk1 PBD FP inactive.
CCCCOc1nc2ccccc2nc1C(C#N)C(=O)NC1CCCCC1 (configuration not stated) was read as PLK1 kinase inh inactive, CYP2C9 inh inactive, CYP2C19 activ inactive, CYP2C9 activ inactive, CYP2C19 inhib inactive and Plk1 PBD FP inactive.
O=C(Cc1ccc(Cl)cc1)Nc1ccc(-c2nnc(-c3ccco3)o2)cc1 was read as PLK1 kinase inh inactive, CYP2C9 inh 76, CYP2C19 activ inactive, CYP2C9 activ inactive, CYP2C19 inhib 55 and Plk1 PBD FP inactive.
For O=C1CSc2ccccc2N1Cc1ccc(F)cc1 the results were PLK1 kinase inh inactive, CYP2C9 inh 70, CYP2C19 activ inactive, CYP2C9 activ inactive, CYP2C19 inhib 69 and Plk1 PBD FP inactive.
Cc1ccc2ccc(S(=O)(=O)n3nc(C)cc3C)cc2c1 was read as PLK1 kinase inh inactive, CYP2C9 inh inactive, CYP2C19 activ inactive, CYP2C9 activ inactive, CYP2C19 inhib 61 and Plk1 PBD FP inactive.
Screening Nc1ccc(Oc2ccc3nc(-c4ccccc4)c(-c4ccc([N+](=O)[O-])cc4)nc3c2)cc1 returned PLK1 kinase inh inactive, CYP2C9 inh 56, CYP2C19 activ inactive, CYP2C9 activ inactive, CYP2C19 inhib inactive and Plk1 PBD FP inactive.
`COCCn1c(SCc2cccnc2)nnc1-c1ccco1` gave PLK1 kinase inh inactive, CYP2C9 inh inactive, CYP2C19 activ inactive, CYP2C9 activ inactive, CYP2C19 inhib inactive and Plk1 PBD FP inactive.
For CCOC(=O)c1ccc(NC(=O)CSc2nc(NC(=O)c3ccccc3)c3c(C)c(C)oc3n2)cc1 the results were PLK1 kinase inh inactive, CYP2C9 inh 76, CYP2C19 activ inactive, CYP2C9 activ inactive, CYP2C19 inhib 60 and Plk1 PBD FP inactive.
For O=C(COC(=O)c1ccc(S(=O)(=O)Nc2ccccc2)cc1)NCc1ccco1 the results were PLK1 kinase inh inactive, CYP2C9 inh 75, CYP2C19 activ inactive, CYP2C9 activ inactive, CYP2C19 inhib inactive and Plk1 PBD FP inactive.
`N#CCn1nnc(-c2ccc3c(c2)OCO3)n1` gave PLK1 kinase inh inactive, CYP2C9 inh inactive, CYP2C19 activ inactive, CYP2C9 activ inactive, CYP2C19 inhib 67 and Plk1 PBD FP inactive.
COc1ccc(Cn2nnnc2C(c2ccccc2Cl)N2CCN(C3CCCC3)CC2)cc1 (configuration not stated) was read as PLK1 kinase inh inactive, CYP2C9 inh inactive, CYP2C19 activ inactive, CYP2C9 activ inactive, CYP2C19 inhib 78 and Plk1 PBD FP inactive.
`CCN(CC)c1nc(OC)nc(-n2nnc(C(C)=O)c2C)n1` gave PLK1 kinase inh inactive, CYP2C9 inh inactive, CYP2C19 activ inactive, CYP2C9 activ inactive, CYP2C19 inhib inactive and Plk1 PBD FP inactive.
O=C(c1cccc(C(=O)N2CCN(c3ccccc3F)CC2)n1)N1CCN(c2ccccc2F)CC1 was read as PLK1 kinase inh inactive, CYP2C9 inh 86, CYP2C19 activ inactive, CYP2C9 activ inactive, CYP2C19 inhib 90 and Plk1 PBD FP inactive.
Screening O=C(CCc1ccc(S(=O)(=O)NC2CCCCC2)cc1)N(Cc1ccccc1)Cc1ccccc1 returned PLK1 kinase inh inactive, CYP2C9 inh 88, CYP2C19 activ inactive, CYP2C9 activ inactive, CYP2C19 inhib 70 and Plk1 PBD FP inactive.
COc1cc(C2CC(=O)N(CC(=O)NCc3ccco3)c3ccccc3S2)cc(OC)c1OC (configuration not stated) was read as PLK1 kinase inh inactive, CYP2C9 inh 70.8, CYP2C19 activ inactive, CYP2C9 activ inactive, CYP2C19 inhib 64.8 and Plk1 PBD FP inactive.
Screening Cc1nc2ccccc2c(=O)n1NC(=O)c1ccccc1Cl returned PLK1 kinase inh inactive, CYP2C9 inh inactive, CYP2C19 activ inactive, CYP2C9 activ inactive, CYP2C19 inhib inactive and Plk1 PBD FP inactive.
For Cc1ccc(NC(=O)CSc2nnc(CNC(=O)c3c(F)cccc3Cl)o2)cc1 the results were PLK1 kinase inh inactive, CYP2C9 inh 73, CYP2C19 activ inactive, CYP2C9 activ inactive, CYP2C19 inhib inactive and Plk1 PBD FP inactive.
COc1ccc(CCNC(=O)CCSc2nc(-c3ccco3)cc(C(F)(F)F)n2)cc1OC was read as PLK1 kinase inh inactive, CYP2C9 inh 91, CYP2C19 activ inactive, CYP2C9 activ inactive, CYP2C19 inhib 88 and Plk1 PBD FP inactive.
